# Hits are enriched below; roughly 2% of the tested compounds scored in any of these assays.
# GC-A act = GC-A stimulated cGMP production enhancers – HEK293 GC-A cells, cGMP TR-FRET, EC30 ANP, primary screen | AID 1671463, 2021 | hit rate 0.14% among 370,000 | activation, % at 10 µM | 0% at EC30 ANP, 100% saturating ANP | Atrial natriuretic peptide receptor 1 (Homo sapiens), P16066; in the data active = activation above about 40%
# ADAM17 inh = ADAM17 inhibitors, primary screen, biochemical, QFRET | Disintegrin and metalloproteinase domain-containing protein 17 (Homo sapiens), P78536 | recombinant ADAM17, EDANS/DABCYL FRET peptide cleavage | inhibition, % at 6.95 µM | hit rate 0.83% among 370,000;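 active = inhibition above the mean of compounds lying between control limits plus 3 SD, set per campaign, cut at about 8.5% in these data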;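 also: 0% = DMSO-only wells as the low control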
# ADAM10 inh = human ADAM10 inhibitors, primary screen, biochemical, QFRET, HTS | recombinant ADAM10, EDANS/DABCYL FRET peptide cleavage, 3 h | hit rate 0.62% among 370,000 | AID 720582, 2013 | inhibition, % at 7 µM;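 active = inhibition above a per-campaign cutoff equal to the mean of compounds falling between control-based bounds plus 3 SD, cut at about 20% in these data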;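 also: 0% = DMSO wells while the 100% control is not disclosed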
# GC-B act = human GC-B receptor activators, primary screen, HEK293 GC-B cells, cGMP TR-FRET, EC30 CNP. Atrial natriuretic peptide receptor 2 (Homo sapiens), P20594. 0% at EC30 CNP, 100% saturating CNP. activation, % at 10 µM. hit rate 0.11% among 370,000;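 active = activation at 10 µM reaching about 35% in either raw or pattern-adjusted values, limit read from the data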
# FAS-TE inh = FAS thioesterase domain inhibitors, primary screen, biochemical, fluorescence intensity, uHTS; Fatty acid synthase (Homo sapiens), P49327; inhibition, % at 15 µM; hit rate 0.67% among 360,000; recombinant FAS-TE, OMFH fluorogenic substrate, fluorescence endpoint;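 active = compounds whose normalised, plate-corrected inhibition of enzyme fluorescence in the single-dose primary screen is 50% or more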;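 also: 0% = DMSO with enzyme and 100% = substrate without enzyme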
# ADAM10 confirm = human ADAM10 inhibitors, confirmation, biochemical, QFRET, triplicate; shares compounds with ADAM10 inh; ADAM10 QFRET peptide cleavage, EDANS fluorescence; inhibition, % at 6.95 µM; hit rate 1% among 2,100;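 active = inhibition above about 20% chosen separately for each screening run, limit read from the data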;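 also: 0% = DMSO wells and 100% = marimastat wells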
# ADAM17 ctr = ADAM17 inhibitors, counter-screen for ADAM10 exosite inhibitor project, biochemical, QFRET, high throughput. shares compounds with ADAM10 inh. ADAM17 QFRET peptide cleavage, EDANS fluorescence. inhibition, % at 6.95 µM. hit rate 0.5% among 2,100. AID 743214, 2013;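 active = mean triplicate inhibition above the solvent-only control wells' mean plus 3 SD, cut at about 12% in these data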;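 also: 0% = DMSO wells and 100% = marimastat wells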
# Numbers without * were called inactive; nt = no result shown.
SMILES,GC-A act,ADAM17 inh,ADAM10 inh,GC-B act,FAS-TE inh,ADAM10 confirm,ADAM17 ctr
COc1cc(CNn2c(C)n[nH]c2=S)cc(Cl)c1OCc1ccc(F)cc1,2,4,8,-3,3,nt,nt
COC(=O)[C@H](C(C)C)N1Cc2nnn(Cc3ccc(C)cc3)c2-c2cc(F)ccc2S1(=O)=O,-1,3,8,-2,nt,nt,nt
CCC(C(=O)Oc1c(C(C)C)cccc1C(C)C)c1ccccc1 (centres undefined),-3,5,79*,-2,19,-1,0
CN(CCO)c1ccc2c(c1)Oc1ccccc1CN(Cc1cn(Cc3ccc(F)cc3)nn1)S2(=O)=O,0,-3,5,1,nt,nt,nt
O=C(C(=O)N1CCC(CNS(=O)(=O)c2ccc(C(F)(F)F)cc2)CC1)c1cccs1,3,4,0,3,nt,nt,nt
CCOC(=O)[C@@H]1[C@H]2COc3ccc(Br)cc3[C@H]2N2C(=O)N(c3cccc(F)c3)C(=O)[C@]12C,-1,5,20*,-8,36,4,1
Cc1ccccc1OCCC(=O)OCC(=O)Nc1ccc(C)c(S(=O)(=O)N2CCCCC2)c1,2,8,18,8,15,nt,nt
COc1ccc(C#Cc2cccc(-c3nc(C(=O)NCCCN4CCOCC4)cc4c3[C@H](CCO)N(S(=O)C(C)(C)C)C4)c2)cc1OC (some centres undefined),5,0,-10,-7,-4,nt,nt
CC(C)C[C@H](NC(=O)c1[nH]cnc1C(=O)N[C@@H](C)C(=O)OC(C)(C)C)C(=O)OCc1ccccc1,2,12*,21*,8,21,4,1
O=C(CSc1nnc(COc2ccccc2)n1-c1ccccc1)Nc1ccc2c(c1)OCO2,-8,1,0,-12,nt,nt,nt
Cn1c(Cc2cccs2)nnc1SCC(=O)Nc1ccc(OCc2ccccc2)cc1,1,2,11,6,nt,nt,nt
CC(C)(C)OC(=O)NCc1ccc(NC(=O)c2nc[nH]c2C(=O)NCCNC(=O)c2[nH]cnc2C(=O)Nc2ccc(CNC(=O)OC(C)(C)C)cc2)cc1,nt,nt,nt,nt,-5,nt,nt
O=C(Nc1cc(Cl)ccc1-n1cncn1)c1cccc(S(=O)(=O)N2CCOCC2)c1,1,-5,93*,6,1,-1,0
COc1ccc(CCNC(=O)COc2ccc(S(=O)(=O)NC3CCCCC3)cc2Cl)cc1,-9,7,23*,-4,24,3,1
C=CCC[C@H](Cc1ccc(F)cc1)C(=O)OC[C@H](Cc1c[nH]c2ccccc12)NC(=O)[C@H](CC=C)CC(=O)N[C@H](CO)Cc1ccccc1,-3,6,21*,-1,6,9,3
COc1ccc(-c2noc(-c3ccccc3C(=O)Nc3cccc(OC)c3)n2)cc1,-1,7,25*,-4,28,3,1
CCCNC(=O)C(Cc1cccc(OC)c1)NC(=O)c1ccc(C(C)(C)C)cc1 (centres undefined),0,1,83*,2,-4,0,0
OC(COc1ccc2c(c1)CCC2)CN1CCN(c2ccccc2F)CC1 (centres undefined),4,2,20*,-2,6,2,0
C[C@@H](N)C(=O)Nc1ccc(Cl)cc1C(=O)c1ccc[nH]1,3,-2,0,-5,nt,nt,nt
Cc1c(C(=O)N(C)Cc2ccc(OC(F)F)cc2)oc2ccccc12,2,2,20*,2,22,2,0
O=C1C=C[C@H]2CC[C@@H](O)[C@@H]1[C@@H]2Sc1ccccc1,5,-4,-1,1,nt,nt,nt
O=C(OC12CCCN(C1)/C(=C/c1cccnc1)C2)c1ccco1 (centres undefined),3,-4,-10,1,nt,nt,nt
C/C(=N\NC(=S)NCc1ccccc1)c1cccc(Br)c1,-7,4,21*,-3,34,8,4
CC(=O)NC(c1ccc(F)c(F)c1)c1nc(-c2cccc(C(C)C)c2)cs1 (centres undefined),-4,7,20*,0,25,3,2
CCOC(=O)Cc1csc(NC(=O)CSc2ncnc3c2cnn3-c2ccccc2Cl)n1,2,8,26*,-2,-3,1,2
SMILES,GC-A act,ADAM17 inh,ADAM10 inh,GC-B act,FAS-TE inh,ADAM10 confirm,ADAM17 ctr
COc1ccc(CNC(=O)[C@H](NC(=O)C2CCN(C(=O)[C@@H](N)CCSC)CC2)C(C)C)cc1,0,-1,82*,-2,-5,-1,0
CCN(CC)c1ccc(C(=C2C=CC(=[N+](CC)CC)C=C2)c2ccc(N(CC)CC)cc2)cc1,-251,7,23*,-66,26,0,0
Cc1cccc(NC(=O)Cn2cnc3c(oc4ccccc43)c2=O)c1,0,-1,-29,-4,-6,nt,nt
COc1ccc(C(Nc2cc(C)ccn2)c2ccc3ccc(C)nc3c2O)cc1 (centres undefined),-2,1,23*,2,2,20*,5
O=C(NNc1ccc([N+](=O)[O-])cc1)C1C2CCCCC21 (centres undefined),-1,-2,-6,0,14,nt,nt
CCOC(=O)c1sc(NC(=O)CSc2nc3cccnc3n2C)nc1C,-4,-3,-3,-5,2,nt,nt
CCC(=O)Nc1ccc2c(c1)C(=O)N(C)[C@@H]1CC[C@@H](CC(=O)NCCN3CCCCC3)O[C@H]1CO2,2,-9,-16,9,nt,nt,nt
COc1ccccc1-c1nnc(SC(C(=O)c2c[nH]c3ccccc23)c2ccccc2)n1C (centres undefined),-12,2,23*,-8,11,6,1
O=C(OCCCN1CCC2(CCC(c3ccccc3)CC2)C1=O)c1ccccc1 (centres undefined),-4,5,7,7,nt,nt,nt
O=C(Cn1cnc2ccccc2c1=O)N1CCN(C(=O)C2CCCO2)CC1 (centres undefined),3,4,-11,-5,nt,nt,nt
CN1C(=O)c2cc(NC(=O)Nc3ccccc3F)ccc2OC[C@H]2O[C@@H](CC(=O)NCc3ccc(-c4ccccc4)cc3)CC[C@@H]21,-3,-8,30*,-4,nt,22*,5
CCCCCCNC(=O)C1CSCCS(=O)(=O)N1Cc1ccccc1 (centres undefined),2,0,-1,5,nt,nt,nt
Cc1onc(-c2ccccc2)c1C(=O)NC(=S)NNC(=O)c1cccnc1,3,5,24*,-4,-10,5,1
COc1ccccc1CNC(=O)c1ccc(-c2ccccc2Cl)o1,1,12*,21*,-1,24,10,2
COC(=O)[C@@H]1C[C@@]2(O)[C@@H](O)[C@@H](O)[C@@H](O)C[C@H]2N1Cc1ccc(C(F)(F)F)cc1,-2,-3,-4,-2,-9,nt,nt
CCc1c(C(=O)NNC(=S)Nc2ccc(S(=O)(=O)Nc3ncccn3)cc2)csc1C,1,8,23*,10,-7,1,0

# Screens as filed in PubChem BioAssay.
